Sampled rows, rich in hits. Any-hit rate of the full collection: about 2.4%.
D2 PAM-1: positive allosteric modulators of human D2 dopamine receptor | P14416 | DiscoveRx D2 beta-arrestin cells, luminescence, 90 min; 100% = 57 uM dopamine signal | potentiation, % (concentration not given with the values) | 360,000 tested, 0.23% active; in the data active means potentiation above about 50%; inconclusive means mostly about 30% to 49%
Target sequence (P14416 whole entry, looked up): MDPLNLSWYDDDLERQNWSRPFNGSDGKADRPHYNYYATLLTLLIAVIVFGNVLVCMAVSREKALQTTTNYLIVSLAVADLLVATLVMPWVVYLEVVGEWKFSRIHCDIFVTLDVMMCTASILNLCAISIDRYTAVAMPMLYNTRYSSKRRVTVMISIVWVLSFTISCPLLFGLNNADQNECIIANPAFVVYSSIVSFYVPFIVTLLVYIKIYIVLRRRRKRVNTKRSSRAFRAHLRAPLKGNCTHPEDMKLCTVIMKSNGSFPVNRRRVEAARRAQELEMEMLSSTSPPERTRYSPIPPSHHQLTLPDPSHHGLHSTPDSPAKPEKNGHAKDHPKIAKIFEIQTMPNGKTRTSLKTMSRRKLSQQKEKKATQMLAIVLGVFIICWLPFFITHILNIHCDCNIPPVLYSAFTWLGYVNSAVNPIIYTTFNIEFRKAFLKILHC
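PathHunter beta-arrestin assay in DiscoveRx D2 cells. Compounds were added with an EC20 of dopamine (50 nM final) for 90 min at 37 deg C. Luminescence was read 1 h after detection reagent, with 57 uM dopamine as the EC100 control.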
D2 PAM-2: D2 dopamine receptor (human) potentiation; P14416; HEK293 T-REx D2, calcium flux, EC20 dopamine potentiation; potentiation, % at 10 µM; 340,000 tested, 0.34% active; AID 485347;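 active means potentiation over 3 SD above the plate norm, cut at about 30% in these data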
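Cells plated with tetracycline inducer and held overnight at 30 C; calcium dye loaded 30–90 min at room temperature; baseline taken, compound added and read 180 s; EC20 dopamine then added and read 180 s.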
D2 antagonist: D2 dopamine receptor (human) antagonism. P14416. HEK293 TREx D2 cells, calcium flux, dopamine EC80. inhibition, % at 10 µM. 340,000 tested, 2% active; in the data active means inhibition above about 30%; inactive means below that, where a call was filed
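Read-out: kinetic calcium fluorescence (1 cycle/s) in inducible HEK293 T-REx D2 cells after an EC80 dopamine addition that followed 180 s compound preincubation. Loss of the dopamine response indicates antagonism.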
D2 ag-1: agonists of human D2 dopamine receptor | P14416 | HEK293 T-REx D2 cells, calcium flux agonist mode | activation, % at 2 µM | 340,000 tested, 0.53% active | AID 485358;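 active means activation over 3 SD above normal in the single-dose calcium agonist read, cut at about 30% in these data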
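Calcium-flux readout, 1 cycle/sec over 180 s following compound pin transfer, in inducible HEK293 Trex D2 cells (force-coupled); dopamine controls included. Positive calcium responses during this window marked compounds as potential agonists.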
D2 ag-2: human D2 receptor agonism in beta-arrestin assay; P14416; AID 624465; DiscoveRx PathHunter D2 beta-arrestin, luminescence, 90 min; 100% = 57 uM dopamine signal; activation, % (concentration not given with the values); 360,000 tested, 0.084% active; in the data active means activation above about 40%; inconclusive means between about 15% and that limit
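DiscoveRx PathHunter D2 beta-arrestin cells (2,100/well) attached overnight, then compound-stimulated 90 min at 37 C in HBSS/10 mM HEPES/0.1% Tween-20 buffer; beta-galactosidase complementation read by luminescence after 1 h at ambient temperature. Dopamine 57 uM final (EC100) as control.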
D3 ag: confirmation of human D3 dopamine receptor agonists, beta-arrestin. shares compounds with D2 ag-1. DiscoveRx D3 beta-arrestin cells, luminescence, 90 min. 2,300 tested, 4% active. Potency, µM (doses to about 76.9 µM), actives largely listed as activators; further: nearly all actives have a fitted effect of over 70% in size
D2 ag-3: activates human D2 dopamine receptor in D3 counterscreen | shares compounds with D2 ag-1 | DiscoveRx PathHunter D2 beta-arrestin, luminescence, 90 min; response scale: percent relative to full dopamine signal | Potency, µM (titrated, usually from 76.9 µM), hits mostly activators | 2,300 tested, 5.9% active | AID 720507; further: nearly all actives have a fitted effect of over 70% in size
Numbers stand for hits; i = inactive; ? = inconclusive; nt = no result given. Unless noted, the call rests on the fitted dose curve; in most records, active means well fitted activation curve with a large enough effect; inconclusive means small, poorly fitted or top-dose-only effect; inactive means flat fitted curve, though single readings scatter.

SMILES	D2 PAM-1	D2 PAM-2	D2 antagonist	D2 ag-1	D2 ag-2	D3 ag	D2 ag-3
CN1CCN(S(=O)(=O)c2ccc(Oc3ccc(F)cc3Br)nc2)CC1	i	i	i	i	i	nt	nt
CC(NCC(O)COc1ccccc1)C1COc2ccccc2O1 (stereo not given)	i	i	64	65	?	i	i
COc1ccc(OCC(=O)OCC(=O)NCc2ccco2)cc1	i	i	i	i	i	nt	nt
Cc1cccc(C(=O)Nc2cc3nn(-c4ccc(C(C)C)cc4)nc3cc2C)c1	nt	i	nt	i	nt	nt	nt
Cc1ccc(S(=O)(=O)NCCC(=O)NCCCSc2ccccc2)cc1	i	i	i	i	i	i	i
OC(c1ccccc1)C1CN(Cc2ccccc2)CCC1(O)c1ccccc1 (stereo not given)	i	i	i	i	i	nt	nt
COc1cccc(NC(=O)c2ccc3c(c2)CCCC3)c1	i	i	i	i	i	nt	nt
C/C(=C\c1ccccc1)CN1CCN(c2ccccc2F)CC1	i	i	66.9	i	i	i	i
COc1cc(Cl)c(C)cc1NC(c1ccccc1)c1nnc(-c2ccccc2Cl)o1 (stereo not given)	nt	i	nt	nt	nt	nt	nt
CSCCC(NC(=O)c1ccccc1)C(=O)Nc1ccncc1 (stereo not given)	i	i	i	i	i	nt	nt
c1ccc(CCN2CN(CCCN3CCOCC3)c3nc4ccccc4n3C2)cc1	i	i	i	55.7	i	i	i
CN(Cc1ccccc1)C(=O)c1ccc(NC(=O)Cc2cccc(NC(=O)C3CCN(C(=O)C4CCC4)CC3)c2)cc1	i	i	i	i	i	i	i
COc1ccc2sc(-c3ccccc3OC)c(-c3ccc(OC)c(F)c3)c2c1	i	i	i	48	i	i	i
CN(CC(=O)NNC(=O)CNC(=O)c1cccs1)S(=O)(=O)c1ccc(Cl)cc1	i	i	i	42	i	i	i
COc1ccc(N2CCN(Cc3nc(N)nc(Nc4ccc(C)c(Cl)c4)n3)CC2)cc1	i	i	i	i	i	nt	nt
CCOc1cc(CN2CCN(C(=O)c3ccco3)CC2)ccc1OC	63	i	74	99	?	i	25µM
COc1ccc([C@H]2CC(=O)C=C(c3ccc(O)cc3)C2)cc1OC	i	i	i	i	i	i	i
O=C(c1ccco1)N1CCN(C(=O)C2CCN(S(=O)(=O)c3cccs3)CC2)CC1	i	i	i	i	i	i	i
COc1ccccc1N1CCN(Cc2cccs2)CC1	i	i	83	i	i	i	i
Cc1ccc(NC(=S)NC(NC(=O)c2ccco2)C(Cl)(Cl)Cl)cc1 (stereo not given)	i	i	i	i	i	nt	nt
CCCn1cc(SCC(=O)NC2CCCC2)c2ccccc21	i	i	i	i	i	i	i
Brc1ccc(CN2CCN(c3ccccc3)CC2)o1	i	i	50.5	72.0	i	i	i
COc1cccc(/C=N/NC(=O)CNC(=O)c2cccnc2)c1O	i	i	i	i	i	nt	nt
COc1ccc(-n2c(C)c(C(C)=O)c3cc(OC(C)=O)ccc32)cc1	i	i	i	i	i	nt	nt
CC(COc1ccccc1)NC(C)C(O)c1ccc(O)cc1 (stereo not given)	i	i	90	77	i	i	i
SMILES	D2 PAM-1	D2 PAM-2	D2 antagonist	D2 ag-1	D2 ag-2	D3 ag	D2 ag-3
CC1(C)C(C=C(Cl)Cl)C1C(=O)N1CCN(Cc2ccccc2)CC1 (stereo not given)	?	i	78	70	?	?	18µM
c1ccc(OCCN2CCOCC2)cc1	i	i	i	37.5	i	i	i
CC(NCc1ccccc1)C1COc2ccccc2O1 (stereo not given)	i	i	i	38	i	i	i
Cc1ccccc1OCCN(C#N)c1nc(N(C)C)nc(N(C)C)n1	i	i	i	i	i	nt	nt
O=S(=O)(NCC(c1cccnc1)N1CCN(Cc2ccccc2)CC1)c1ccccc1 (stereo not given)	i	i	i	60.6	i	i	i
CC(C)N1CCN(S(=O)(=O)c2ccccc2)CC1	i	i	i	i	i	nt	nt
Cn1c(C(=O)O)c(CC(=O)NCC2COc3ccccc3O2)c2ccccc21 (stereo not given)	i	i	42	i	i	i	?
CC(C)c1ccc(Nc2cc(C(=O)NCc3cccs3)c3ccccc3n2)cc1	nt	i	nt	i	nt	nt	nt
Cc1[nH]nc2nc(SCC(=O)NCCC3=CCCCC3)n(-c3ccc(Br)cc3)c(=N)c12	i	i	i	40.7	i	i	i
CC(=O)NC(c1cc(Cl)c2cccnc2c1O)C1CC1 (stereo not given)	nt	i	i	i	nt	i	i
CCOC(=O)c1cc(S(=O)(=O)Nc2ccc(OC(F)(F)F)cc2)[nH]n1	nt	i	nt	nt	nt	nt	nt
CCc1cccc(C)c1NC(=O)CCn1c(=O)c2cccn2c2ccccc21	nt	i	nt	i	nt	nt	nt
CC(C)(C)C(=O)Nc1nc(-c2ccc3c(c2)OCO3)cs1	i	i	i	i	i	nt	nt
Cn1c(C(=O)NCCCN2CCN(c3ccccc3F)CC2)cc2c(=O)n(C)c3ccccc3c21	i	i	97.8	73.4	?	i	?
O=S(=O)(NCCc1ccc(F)cc1)c1cc(C(F)(F)F)ccc1Br	nt	nt	nt	nt	i	nt	nt
O=c1[nH]c(/C=C/c2ccc3c(c2)OCO3)c([N+](=O)[O-])c(=O)[nH]1	nt	i	i	i	nt	nt	nt
CC(C)=CC(=O)N1CC[C@@H](N2CCN(c3ccccc3F)CC2)[C@H](O)C1	i	i	46	80	43	i	?
COc1cc(C#Cc2c(-c3cncn3C)n(C)c3ccc(-c4cnc(OC)nc4)cc23)cc(OC)c1	i	i	i	i	i	i	i
CCOC(=O)c1c(C)n(-c2ccc(C)cc2)c2c(CC(C)=O)c(Br)c(OC)c(O)c12	i	i	i	i	i	nt	nt
O=C(ONC1=NCCCCC1)c1ccc(Cl)cc1	?	i	i	i	?	nt	nt
CC1(C)CC(N(Cc2ccco2)C(=O)Cc2ccccc2)CCO1 (stereo not given)	i	i	i	i	i	nt	nt
O=C(Nc1ccc(F)c(F)c1)c1ccc(-n2cncn2)c([N+](=O)[O-])c1	i	i	i	i	i	nt	nt
COc1ccc(Nc2nc(N)nc(CN3CCN(c4ccc(F)cc4)CC3)n2)cc1	i	i	i	42.7	i	i	i
COc1ccc(C)cc1NC(=O)CCNS(=O)(=O)c1ccc2c(c1)CC(C)N2C(C)=O (stereo not given)	i	i	i	i	i	nt	nt

Screening data (PubChem)
